Reference: the supplement of paper PMC8975748
Counter-ions that a name gives are not always drawn.

The molecules below were run on Saccharomyces cerevisiae BY4741 SeMeCo community (assay: z-score of subpopulation abundance vs DMSO median, subpopulation auxotrophic for M; higher = larger share of this subpopulation than in DMSO controls). Conditions: 10 µM; 24 h; SM minimal medium; subpopulation (auxotrophy): M.
Experimental: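 Fluorescent four-plasmid SeMeCo (self-establishing metabolically cooperating S. cerevisiae BY4741 community; plasmids pH-mRuby2, pL-mWasabi, pU-eCFP, pM-TagRFP657) was grown 24 h in minimal SM medium with each Selleck FDA-approved drug at 10 µM in 384-well plates. Cells were fixed and imaged by high-content confocal microscopy. For each auxotrophic subpopulation (and the prototroph), a z-score gives the deviation from the DMSO vehicle-control population median.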

SMILES | z-score of subpopulation abundance
Nc1ccc(S(=O)(=O)Nc2ncccn2)cc1 [Sodium sulfadiazine] | 0.4
O=C(Nc1cccc(C2=NCCN2)c1)Nc1cccc(C2=NCCN2)c1 [Imidocarb dipropionate] | -1.19
N[C@@H](CCC(=O)O)C(=O)O [(S)-Glutamic acid] | -0.4
OB1OCc2cc(F)ccc21 [Tavaborole (AN-2690)] | 1
CC(C)[C@H](N)C(=O)OCC(CO)OCn1cnc2c(=O)[nH]c(N)nc21 (stereo not given in full) [Valganciclovir HCl] | -0.49
COc1ccc2[nH]c([S+]([O-])Cc3ncc(C)c(OC)c3C)nc2c1 (stereo not given) [Omeprazole] | -0.74
C[n+]1ccccc1/C=N/O [Pralidoxime chloride] | 1.37
CCc1c2c(nc3ccc(OC(=O)N4CCC(N5CCCCC5)CC4)cc13)-c1cc3c(c(=O)n1C2)COC(=O)[C@]3(O)CC [Irinotecan HCl Trihydrate] | 1.27
O=c1[nH]c2ccccc2n1CCN1CCN(c2cccc(C(F)(F)F)c2)CC1 [Flibanserin] | -0.31
O=c1cc(-c2ccc(O)c(O)c2)oc2cc(O)cc(O)c12 [Luteolin] | -0.18
Oc1c(Cl)cc(Cl)c2cccnc12 [Chloroxine] | 3.4
CCCNC(C)C(=O)Nc1ccccc1C (stereo not given) [Prilocaine hydrochloride] | -0.36
C[C@@H](O)[C@H]1C(=O)N2C(C(=O)O)=C(S[C@@H]3CN[C@H](CNS(N)(=O)=O)C3)[C@H](C)[C@H]12 [Doripenem Hydrate] | -0.6
CC[C@H]1OC(=O)C[C@@H](O)[C@H](C)[C@@H](O[C@@H]2O[C@H](C)[C@@H](O)[C@H](N(C)C)[C@H]2O)[C@@H](CCN2C[C@H](C)C[C@H](C)C2)C[C@@H](C)C(=O)/C=C/C(C)=C/[C@@H]1CO[C@@H]1O[C@H](C)[C@@H](O)[C@@H](OC)[C@H]1OC [Tilmicosin] | -0.16
C=C[C@H]1CN2CC[C@H]1C[C@H]2[C@H](O)c1ccnc2ccc(OC)cc12 [Quinine HCl Dihydrate] | 0.59
Cc1ccc(Sc2ccccc2N2CCNCC2)c(C)c1 | -0.9
C[C@@H]1O[C@@H]1P(=O)(O)O [Fosfomycin Disodium] | -0.48
Cc1nccn1CC1CCc2c(c3ccccc3n2C)C1=O (stereo not given) [Ondansetron Hydrochloride Dihydrate] | 0.38
O=C1CN(/N=C/c2ccc([N+](=O)[O-])o2)C(=O)N1 [Nitrofurantoin] | 0.84
CC1(C)[C@H](C(=O)O)N2C(=O)C[C@H]2S1(=O)=O [Sulbactam sodium] | 0.51

SMILES | z-score of subpopulation abundance
CN1[C@@H]2CC[C@H]1C[C@@H](OC(c1ccccc1)c1ccccc1)C2 [Benztropine mesylate] | -0.66
CCN1CCCC1CNC(=O)c1cc(S(N)(=O)=O)ccc1OC (stereo not given) [Sulpiride] | 0.12
COc1ccc(Cc2cnc(N)nc2N)cc1OC [Diaveridine] | 0.6
Cc1cc(O)cc(C)c1Cl [Chloroxylenol] | 0.89
CC(C(=O)O)c1ccc2c(c1)[nH]c1ccc(Cl)cc12 (stereo not given) [Carprofen] | -2.06
C[C@]12CC[C@@H]3c4ccc(OS(=O)(=O)O)cc4CC[C@H]3[C@@H]1CCC2=O [Estropipate] | 0.08
COc1ccc(C2CNC(=O)C2)cc1OC1CCCC1 (stereo not given) [Rolipram] | 0.33
CC(=O)[C@H]1CC[C@H]2[C@@H]3CC=C4C[C@@H](O)CC[C@]4(C)[C@H]3CC[C@]12C [Pregnenolone] | -0.05
N#Cc1ccc2[nH]cc(CCCCN3CCN(c4ccc5oc(C(N)=O)cc5c4)CC3)c2c1 [Vilazodone] | 0.28
CCN(CC)C(=O)[C@@]1(c2ccccc2)C[C@H]1CN [Levomilnacipran Hydrochloride] | -0.27
Cc1c(-c2ccccc2)oc2c(C(=O)OCCN3CCCCC3)cccc2c1=O [Flavoxate HCl] | 0.25
O=C([O-])CC(O)(CC(=O)[O-])C(=O)[O-].O=C([O-])CC(O)(CC(=O)[O-])C(=O)[O-].[Bi+3].[K+].[K+].[K+].[K+].[K+] [Bismuth Subcitrate Potassium] | -3.84
CC(C(=O)O)c1ccc2c(c1)CC(=O)c1ccccc1S2 (stereo not given) [Zaltoprofen] | 1.11
O=[N+]([O-])c1ccc(O)c2ncccc12 [Nitroxoline] | 1.38
CC/C(=C(\c1ccccc1)c1ccc(OCCN(C)C)cc1)c1ccccc1 [Tamoxifen Citrate] | -1.11
O=C(Cn1cnnn1)N[C@@H]1C(=O)N2C(C(=O)O)=C(CSc3nncs3)CS[C@H]12 [Ceftezole] | -1.1
CC1=C(CC(=O)O)c2cc(F)ccc2/C1=C\c1ccc([S+](C)[O-])cc1 (stereo not given) [Sulindac] | 0.53
Nc1nnc(-c2cccc(Cl)c2Cl)c(N)n1 [Lamotrigine] | 0.91
CC[C@@]1(O)C(=O)OCc2c1cc1n(c2=O)Cc2cc3cc(O)ccc3nc2-1 [Hydroxy Camptothecine] | 3.88
CC1(C)S[C@@H]2[C@H](NC(=O)Cc3ccccc3)C(=O)N2[C@H]1C(=O)O [Benzathine penicilline] | -0.52
